Experimental data: PubChem BioAssay (EPA / NIEHS)
Active and inactive are the calls of the source. Rule for the calls: active = hit-call score of the fitted dose curve at least 0.9, where 1 is the maximum; inactive = score below 0.9.

read-out: Transforming growth factor beta 1 (TGFb1), TGFB1 (gene 7040); experiment: BSK_KF3CT_TGFb1: BioMAP Diversity Plus: KF3CT Assay for Transforming growth factor beta 1 (TGFb1) Biomarker Activity (AID 2283072); conditions: primary human keratinocytes with fibroblasts; actives raise or lower the signal
Outline: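 Human keratinocyte plus foreskin fibroblast primary co-culture, dosed with chemical for 24 h. TGF-b1 quantified by ELISA. Activity fitted bidirectionally against DMSO negative control as baseline.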

| SMILES | AC50 | outcome |
| --- | --- | --- |
| CCCCCCc1ccc(O)cc1O | 29.7 µM (active) |  |
| COc1ccc2sc(C(=O)Nc3nnn[nH]3)c(OC(C)C)c2c1 | 19.9 µM (active) |  |
| CN(C)c1ccc(N=NS(=O)(=O)O)cc1 |  | inactive |
| Nc1nc2ncc(CNc3ccc(C(=O)N[C@@H](CCC(=O)O)C(=O)O)cc3)nc2c(=O)[nH]1 |  | inactive |
| CCn1nc(Cc2ccccc2)cc1C1CCN(C[C@H]2C[C@H](N(C)[C@@H](C(=O)O)C(C)C)C[C@@H]2c2cccc(F)c2)CC1 |  | inactive |
| Cc1ccc(C)c(O)c1 |  | inactive |
| C=CC(=C)CCC=C(C)C |  | inactive |
| O=C1OC(=O)C2C3C=CC(C3)C12 (stereo not given) |  | inactive |
| CCOC(=O)COc1ccc2c(c1)CC(NCC(O)c1cccc(Cl)c1)CC2 (stereo not given) |  | inactive |
| CCOCCOCCOCCO |  | inactive |
| CCCC(=O)OCC |  | inactive |
| O=C(O)c1cc(N=Nc2ccc(S(=O)(=O)Nc3ccccn3)cc2)ccc1O |  | inactive |
| O=C(NS(=O)(=O)/C=C/c1ccccc1)c1ccc(F)cc1Cl |  | inactive |
| C[C@](N)(Cc1ccc(O)c(O)c1)C(=O)O |  | inactive |
| CCCCC(CC)COC(=O)CCCCCCCCC(=O)OCC(CC)CCCC (stereo not given) |  | inactive |
| CCCCCCCCCCCCc1ccccc1 |  | inactive |
| O=P(OC(CCl)CCl)(OC(CCl)CCl)OC(CCl)CCl |  | inactive |
| CNS(=O)(=O)c1cc(C(=O)N2CCC(CCN3C4CCC3CC(n3c(C)nc5ccccc53)C4)(c3cccc(F)c3)CC2)c(Cl)cc1F (stereo not given) | 32.4 µM (active) |  |
| Oc1ccc2c(c1)-c1ccccc1C2 |  | inactive |
| CC(C)CCCCCCOC(=O)c1ccc(C(=O)OCCCCCCC(C)C)c(C(=O)OCCCCCCC(C)C)c1 |  | inactive |
